Assay results: PubChem BioAssay (Tox21)
Results filed as inconclusive are left out. Where a call stands in place of a potency, no number is given. A number with no mark means an inactive call. The source made the active and inactive calls. Unless noted, calls follow the shape of the dose curve; as a rule, active = well fitted curve in the direction sought with a large enough effect in the repeat runs; inconclusive = weak or mixed curves; inactive = no such curve, though single readings can be large; an effect the other way counts as inactive or inconclusive.

experiment: qHTS assay to identify small molecule agonists of the progesterone receptor (PR) signaling pathway - cell viability counter screen (AID 1346799; calls by dose curve; also: nearly all actives have a fitted effect of over 45% in size; also: potency is read from the fitted curve at half-maximal effect); conditions: PR-UAS-bla HEK293T viability, CellTiter-Glo luminescence, 16 h; series mostly up to 92.4 µM
How it was run: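 Cytotoxicity in PR-bla HEK293T cells: 16 h compound, 37C; CellTiter-Glo added post-FRET read; luminescence after 30 min RT.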

SMILES	Potency	activity change, negative = cytotoxicity
CCn1nc(Cc2ccccc2)cc1C1CCN(C[C@H]2C[C@H](N(C)[C@@H](C(=O)O)C(C)C)C[C@@H]2c2cccc(F)c2)CC1	inactive	
O=Cc1ccc(Cl)c([N+](=O)[O-])c1	inactive	
CC(=O)OCC(=O)[C@@]1(O)CC[C@H]2[C@@H]3CCC4=CC(=O)C=C[C@]4(C)[C@@]3(F)[C@@H](O)C[C@@]21C	inactive	
CCCCCCCCS	inactive	
O=C1c2ccccc2C(=O)C1c1ccc2cc(S(=O)(=O)O)cc(S(=O)(=O)O)c2n1	18.6 µM (active)	
Clc1cc(Cl)c2c(c1)N=C1CCCCCN1C2	inactive	
O=C1c2ccccc2C(=O)C1c1ccc2ccccc2n1	inactive	
S=c1[nH][nH]c(=S)s1	inactive	
CC(C)(O)C(=O)O	inactive	
CC(C(=O)O)c1ccc(/C=C2\CCCCC2=O)cc1 (stereo not given)	inactive	
CC1=CC(=C(c2ccc(N)cc2)c2ccc(N)cc2)C=CC1=N		0% [at 8.39 µM]
Cc1c(Cl)cccc1[N+](=O)[O-]	inactive	
O=C(O)c1ccc(O)c(O)c1	inactive	
CC(=O)c1cccnc1	inactive	
CC(C)C/C=C(\C=O)c1ccccc1	inactive	
CC(=O)c1ccc(Cl)c(Cl)c1Cl	inactive	
[O-][n+]1ccc(Cl)cc1	inactive	
O=C(O)c1cccc(C(=O)O)c1C(=O)O	34.7 µM (active)	
C[C@H](CN1CCCC1)C(=O)c1ccc(C(F)(F)F)cc1	inactive	
CCc1cnc(C(=O)O)c(C(=O)O)c1	inactive	
Cc1cccc(C)c1NC(=O)CN1CCCC1	inactive	
O=C(NC1CCN(CCc2c[nH]c3ccccc23)CC1)c1ccccc1	inactive	
O=C(O)c1ccc2cc(O)ccc2c1	inactive	
CCC(CC)C(=O)O	inactive	
SCCOCCOCCS	inactive	
Oc1ccc(CCNCCCCCCNCCc2ccccc2)cc1O	inactive	
C=CC(C)(O)CC/C=C(/C)CCC=C(C)C (stereo not given)	inactive	
CCN(CC)CC(=O)OCC(=O)[C@@]1(O)CC[C@H]2[C@@H]3CCC4=CC(=O)CC[C@]4(C)[C@H]3[C@@H](O)C[C@@]21C	inactive	

experiment: qHTS assay to identify small molecule antagonists of the TGF-beta/Smad signaling pathway - cell viability counter screen (AID 1346824); conditions: SBE-bla HEK293T viability, CellTiter-Glo luminescence; series mostly up to 76.8 µM; also: nearly all actives have a fitted effect of over 50% in size
How it was run: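 SBE-bla HEK 293T cells, incubated overnight, then compound plus 0.25 ng/mL TGF-beta1 (stock added) for 5 hr at 37 C. Viability was read in the same wells by CellTiter-Glo luminescence after 30 min at room temperature.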

SMILES	outcome	viability change, negative = cytotoxic
Cc1c(Nc2ncccc2C(=O)O)cccc1C(F)(F)F	inactive	
O=Cc1ccc(Cl)c([N+](=O)[O-])c1	inactive	
CC(=O)OCC(=O)[C@@]1(O)CC[C@H]2[C@@H]3CCC4=CC(=O)C=C[C@]4(C)[C@@]3(F)[C@@H](O)C[C@@]21C	inactive	
CO[C@@H]1COCC[C@@H]1N[C@@H]1CC[C@@](C(=O)N2CCc3ncc(C(F)(F)F)cc3C2)(C(C)C)C1	inactive	
CCCCCCCCS	inactive	
O=C1c2ccccc2C(=O)C1c1ccc2cc(S(=O)(=O)O)cc(S(=O)(=O)O)c2n1	inactive	
Clc1cc(Cl)c2c(c1)N=C1CCCCCN1C2	inactive	
O=C1c2ccccc2C(=O)C1c1ccc2ccccc2n1	inactive	
COc1ccc(/C=C/S(=O)(=O)NC(=O)c2ccc(C)cc2Cl)cc1	inactive	
CCCCCCCCOCCCN	inactive	
S=c1[nH][nH]c(=S)s1	inactive	
CC(C)(O)C(=O)O	inactive	
CC(C(=O)O)c1ccc(/C=C2\CCCCC2=O)cc1 (stereo not given)	inactive	
CC1=CC(=C(c2ccc(N)cc2)c2ccc(N)cc2)C=CC1=N		12% [at 6.97 µM]
Cc1c(Cl)cccc1[N+](=O)[O-]	inactive	
O=C(O)c1ccc(O)c(O)c1	inactive	
CC(=O)Oc1cccc2c1C(=O)c1c(OC(C)=O)cc(C(=O)O)cc1C2=O	inactive	
CC(C)NC(=O)c1ccccc1N	inactive	
CC1=C(C)C(=O)C(CCCCC#CCCCC#CCO)=C(C)C1=O	inactive	

SMILES	outcome	viability change, negative = cytotoxic
CC(=O)c1cccnc1	inactive	
CC(C)C/C=C(\C=O)c1ccccc1	inactive	
CC(=O)c1ccc(Cl)c(Cl)c1Cl	inactive	
[O-][n+]1ccc(Cl)cc1	inactive	
COC(=O)C(C)(C)C	inactive	
C/C(=C\C(C)CC(C)CC(C)C)C1CC(=O)OC1=O (stereo not given)	inactive	
O=C(O)c1cccc(C(=O)O)c1C(=O)O	inactive	
C[C@H](CN1CCCC1)C(=O)c1ccc(C(F)(F)F)cc1	inactive	
CCc1cnc(C(=O)O)c(C(=O)O)c1	inactive	
NC(=O)c1ccccc1C(N)=O	inactive	
Cc1cccc(C)c1NC(=O)CN1CCCC1	inactive	
O=C(NC1CCN(CCc2c[nH]c3ccccc23)CC1)c1ccccc1	inactive	
O=C(O)c1ccc2cc(O)ccc2c1	inactive	
Nc1cccc2c(=O)[nH][nH]c(=O)c12	inactive	
CCC(CC)C(=O)O	inactive	
SCCOCCOCCS	inactive	
Oc1ccc(CCNCCCCCCNCCc2ccccc2)cc1O	inactive	
C=CC(C)(O)CC/C=C(/C)CCC=C(C)C (stereo not given)	inactive	
CCN(CC)CC(=O)OCC(=O)[C@@]1(O)CC[C@H]2[C@@H]3CCC4=CC(=O)CC[C@]4(C)[C@H]3[C@@H](O)C[C@@]21C	inactive	

experiment: qHTS assay to identify small molecule agonists of the TGF-beta/Smad signaling pathway - cell viability counter screen (AID 1346829); conditions: SBE-bla HEK293T viability, CellTiter-Glo luminescence, 5 h; series mostly up to 76.8 µM; also: top concentration of the series differs between compounds; nearly all actives have a fitted effect of over 45% in size
How it was run: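 Luminescence from CellTiter-Glo, read after a 30 min room-temperature incubation, gives cell viability of SBE-bla HEK 293T cells treated 5 hr with compounds at 37 C.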

SMILES	outcome	activity change, negative = cytotoxicity
CCn1nc(Cc2ccccc2)cc1C1CCN(C[C@H]2C[C@H](N(C)[C@@H](C(=O)O)C(C)C)C[C@@H]2c2cccc(F)c2)CC1	inactive	
Cc1c(Nc2ncccc2C(=O)O)cccc1C(F)(F)F	inactive	
O=Cc1ccc(Cl)c([N+](=O)[O-])c1	inactive	
CC(=O)OCC(=O)[C@@]1(O)CC[C@H]2[C@@H]3CCC4=CC(=O)C=C[C@]4(C)[C@@]3(F)[C@@H](O)C[C@@]21C	inactive	
CO[C@@H]1COCC[C@@H]1N[C@@H]1CC[C@@](C(=O)N2CCc3ncc(C(F)(F)F)cc3C2)(C(C)C)C1	inactive	
CCCCCCCCS	inactive	
O=C1c2ccccc2C(=O)C1c1ccc2cc(S(=O)(=O)O)cc(S(=O)(=O)O)c2n1	inactive	
Clc1cc(Cl)c2c(c1)N=C1CCCCCN1C2	inactive	
O=C1c2ccccc2C(=O)C1c1ccc2ccccc2n1	inactive	
COc1ccc(/C=C/S(=O)(=O)NC(=O)c2ccc(C)cc2Cl)cc1	inactive	
CCCCCCCCOCCCN	inactive	
S=c1[nH][nH]c(=S)s1	inactive	
CC(C)(O)C(=O)O	inactive	
CC(C(=O)O)c1ccc(/C=C2\CCCCC2=O)cc1 (stereo not given)	inactive	
CC1=CC(=C(c2ccc(N)cc2)c2ccc(N)cc2)C=CC1=N		4.82% [at 6.97 µM]
Cc1c(Cl)cccc1[N+](=O)[O-]	inactive	
O=C(O)c1ccc(O)c(O)c1	inactive	
CC(=O)Oc1cccc2c1C(=O)c1c(OC(C)=O)cc(C(=O)O)cc1C2=O	inactive	
CC(C)NC(=O)c1ccccc1N	inactive	
CC1=C(C)C(=O)C(CCCCC#CCCCC#CCO)=C(C)C1=O	inactive	

SMILES	outcome	activity change, negative = cytotoxicity
CC(=O)c1cccnc1	inactive	
CC(C)C/C=C(\C=O)c1ccccc1	inactive	
CC(=O)c1ccc(Cl)c(Cl)c1Cl	inactive	
[O-][n+]1ccc(Cl)cc1	inactive	
COC(=O)C(C)(C)C	inactive	
C/C(=C\C(C)CC(C)CC(C)C)C1CC(=O)OC1=O (stereo not given)	inactive	
O=C(O)c1cccc(C(=O)O)c1C(=O)O	inactive	
C[C@H](CN1CCCC1)C(=O)c1ccc(C(F)(F)F)cc1	inactive	
CCc1cnc(C(=O)O)c(C(=O)O)c1	inactive	
NC(=O)c1ccccc1C(N)=O	inactive	
Cc1cccc(C)c1NC(=O)CN1CCCC1	inactive	
O=C(NC1CCN(CCc2c[nH]c3ccccc23)CC1)c1ccccc1	inactive	
O=C(O)c1ccc2cc(O)ccc2c1	inactive	
Nc1cccc2c(=O)[nH][nH]c(=O)c12	inactive	
CCC(CC)C(=O)O	inactive	
SCCOCCOCCS	inactive	
Oc1ccc(CCNCCCCCCNCCc2ccccc2)cc1O	inactive	
C=CC(C)(O)CC/C=C(/C)CCC=C(C)C (stereo not given)	inactive	
CCN(CC)CC(=O)OCC(=O)[C@@]1(O)CC[C@H]2[C@@H]3CCC4=CC(=O)CC[C@]4(C)[C@H]3[C@@H](O)C[C@@]21C	inactive	
